{"source": "ChEMBL document CHEMBL3988442", "about": "“University of Dundee, Small-Polar-MMV Screening Library” (2021)", "note": "In all, about 48,000 compounds went through this assay and about 13,000 (27%) showed an effect of 50% or more. Some of the results follow.", "data": [{"tested_on": "Wolbachia pipientis", "assay": "Anti-Wolbachia Cell-Based Screen", "type": "functional", "parameters": "scale not given: in the data most compounds retested in dose-response had high values", "settings": "5 µM", "units": {"Percent Effect": "%"}, "values": [{"smiles": "CC1(C)[C@H](Cc2cc(CN3CCCCC3)on2)C[C@@H]1NC(=O)C1CC1", "Percent Effect": 0.3573}, {"smiles": "O=C1CC[C@H]2CN(Cc3cccnc3)CC[C@H]2N1CCc1c[nH]cn1", "Percent Effect": -39.87}, {"smiles": "Fc1ccccc1C1NCCc2cc3c(cc21)OCCO3", "note": "(centres undefined)", "Percent Effect": 96.06}, {"smiles": "CSc1ccccc1CC1CCCS(=O)(=O)C1", "note": "(centres undefined)", "Percent Effect": -14.28}, {"smiles": "Cc1nc(C)c(C(=O)N2CCc3nnc(C4CCCCN4C)n3CC2)s1", "note": "(centres undefined)", "Percent Effect": 78.92}, {"smiles": "Cc1cc(C(=O)NCC2(N(C)C)CCCC2)c(C)n1-c1cccnc1", "Percent Effect": 3.224}, {"smiles": "CN1CCN(C(=O)c2cccs2)Cc2ccccc21", "Percent Effect": -12.17}, {"smiles": "O=C(NC1CCc2ccccc2C1)N1CCN(C(=O)C2CCC2)CC1", "note": "(centres undefined)", "Percent Effect": -14.39}, {"smiles": "CN(C)C(=O)C1SCCc2ccccc21", "note": "(centres undefined)", "Percent Effect": -15.52}, {"smiles": "OC1(CN2CCOC(Cn3cccn3)C2)CCCCC1", "note": "(centres undefined)", "Percent Effect": 99.61}, {"smiles": "CC(C)NC(=O)[C@H]1CCS(=O)(=O)[C@@H]2CN(c3ncc(F)cn3)C[C@H]12", "Percent Effect": -13.53}, {"smiles": "CCN1CC(COc2ccc(OC)cc2)Oc2ccncc2S1(=O)=O", "note": "(centres undefined)", "Percent Effect": 109.7}, {"smiles": "COc1ccc(C(=O)N2CC(=O)N(Cc3cccs3)CC(O)C2)cc1", "note": "(centres undefined)", "Percent Effect": 106.6}, {"smiles": "Cc1noc(C)c1CN1CCC2(CC1)NC(=O)CC2c1ccccc1.O=C(O)C(F)(F)F", "note": "(centres undefined)", "Percent Effect": 92.37}, {"smiles": "Cc1cc(CN2CCC(CNC(=O)c3cnc(C)nc3C)C2)[nH]n1", "note": "(centres undefined)", "Percent Effect": -6.024}, {"smiles": "Cc1ccc(C(=O)N(C)Cc2csc(C)n2)c(=O)[nH]1", "Percent Effect": 127.5}, {"smiles": "COc1cccc(CN2CCCCCC2c2cccc(C)c2)c1O", "note": "(centres undefined)", "Percent Effect": -3.31}, {"smiles": "O=C1c2cnc(N3CCOCC3)nc2CN1c1ccc2c(c1)OCO2", "Percent Effect": -5.261}, {"smiles": "Cc1nnc(C(C)N(C)Cc2c(C)nn(-c3ccccc3C)c2C)o1", "note": "(centres undefined)", "Percent Effect": -9.364}, {"smiles": "C=C(Cl)CN1CCC(C(=O)c2cc(F)ccc2F)CC1", "Percent Effect": -0.07038}, {"smiles": "CCCc1cc(CN(C)C2CCSCC2)n[nH]1", "Percent Effect": -21.94}, {"smiles": "CN(c1ccncn1)C1CC2(CCN(C(=O)c3ccsc3)C2)C1", "note": "(centres undefined)", "Percent Effect": 9.271}, {"smiles": "Cc1noc(CCCC(=O)NC(C)c2nnc3n2CCC3)n1", "note": "(centres undefined)", "Percent Effect": -11.73}, {"smiles": "Cn1cccc1C(=O)N1CC[C@H]2[C@H](CO[C@H]2CNS(C)(=O)=O)C1", "Percent Effect": -6.617}, {"smiles": "COCCN(Cc1ccoc1)C(=O)c1c(F)cccc1F", "Percent Effect": 126.9}, {"smiles": "CC(C)(O)c1cc(CC2(NCc3ccco3)COC2)no1", "Percent Effect": -7.158}, {"smiles": "O=C1CCc2cc(S(=O)(=O)NCc3cc4n(n3)CCNC4)ccc2N1", "Percent Effect": -63.18}, {"smiles": "O=C(NCCNc1ncccn1)N1CCSCC1", "Percent Effect": -3.552}, {"smiles": "COc1cc(F)ccc1N1CCN(Cc2nc(C)c(C)o2)CC1", "Percent Effect": -8.318}, {"smiles": "NCC1CCC2(CCN(C(=O)c3ccccn3)CC2)CO1.O=C(O)C(F)(F)F.O=C(O)C(F)(F)F", "note": "(centres undefined)", "Percent Effect": 112.6}, {"smiles": "CC(C)(C)C(O)CN1CCN(CC(=O)NCC(F)(F)F)CC1", "note": "(centres undefined)", "Percent Effect": 8.391}, {"smiles": "CCn1c(C)nnc1CN(C)C1CCN(Cc2ccccn2)C1", "note": "(centres undefined)", "Percent Effect": 15.92}, {"smiles": "CN(C)CCN1CCO[C@H]2CN(Cc3cnn(C)c3)C[C@H]21.O=C(O)C(F)(F)F.O=C(O)C(F)(F)F.O=C(O)C(F)(F)F", "Percent Effect": 2.67}, {"smiles": "Cc1ccsc1CNC(=O)CC1CN(C(=O)OC(C)(C)C)C1", "Percent Effect": -25.18}, {"smiles": "COCCOCC(=O)NC(C#N)c1ccccc1C", "note": "(centres undefined)", "Percent Effect": -6.044}, {"smiles": "CCCSc1ncc(-c2nccn2CCC(N)=O)cn1", "Percent Effect": -44.89}, {"smiles": "CN(C)c1nccc(C2CCCCN2Cc2cnn3cccnc23)n1", "note": "(centres undefined)", "Percent Effect": 74.52}, {"smiles": "CCOCc1cnc2n1CCN(C(=O)Cc1ccco1)C2C", "note": "(centres undefined)", "Percent Effect": -11.07}, {"smiles": "CCC1CN(C(=O)Nc2cnc3c(cnn3C(C)C)c2)CCO1", "note": "(centres undefined)", "Percent Effect": 6.429}, {"smiles": "COCC(=O)N1CCOCC2(CCN(Cc3cccs3)C2)C1.O=C(O)C(F)(F)F", "note": "(centres undefined)", "Percent Effect": 92.34}, {"smiles": "CC(C)(C)c1cc(NC(=O)CN2CCCC(Cn3cncn3)C2)on1", "note": "(centres undefined)", "Percent Effect": 1.148}, {"smiles": "Cc1nc(C)c(C(=O)Nc2cccc(CN3CCC(CO)CC3)c2)o1", "Percent Effect": 118.5}, {"smiles": "Cc1ccccc1-c1cc(C(=O)NCCN2CCCS2(=O)=O)[nH]n1", "Percent Effect": -0.2577}, {"smiles": "Cc1oc(CNC(=O)Cc2ccc3ccccc3c2)cc1C(=O)O", "Percent Effect": -0.3002}, {"smiles": "CC(C)(NCC(=O)N1CCCC(C(N)=O)C1)c1ccc(Cl)cc1", "note": "(centres undefined)", "Percent Effect": 1.343}, {"smiles": "CCOCC(=O)N1C[C@@H]2COC[C@H](c3nc(C)no3)[C@@H]2C1", "Percent Effect": 1.076}, {"smiles": "COc1coc(CN2CCCC(CCc3ccc(F)cc3)C2)cc1=O", "note": "(centres undefined)", "Percent Effect": 20.93}, {"smiles": "COCc1nc(-c2ccc(S(=O)(=O)N3CCCC3)cc2)cs1", "Percent Effect": -8.912}, {"smiles": "CCC(NCc1cccc(Cl)c1)c1ccccc1OCC(=O)NC", "note": "(centres undefined)", "Percent Effect": -3.101}, {"smiles": "COCCC(=O)N1CCC2(CCN(Cc3cccc(F)c3)CC2)CC1.O=C(O)C(F)(F)F", "Percent Effect": -14.44}, {"smiles": "Cc1ccccc1CN(CCN(C)C)Cc1ccc(S(C)(=O)=O)cc1", "Percent Effect": -5.606}, {"smiles": "CS(=O)(=O)N1CCN(C(=O)c2ccco2)[C@H]2CS(=O)(=O)C[C@H]21", "Percent Effect": -4.132}, {"smiles": "Cc1cc(C(=O)N2CCCC(n3cncn3)C2)c(C)n1CC1CC1", "note": "(centres undefined)", "Percent Effect": 127.1}, {"smiles": "O=C(Nc1ccccc1F)N(CCO)CCOCC(F)(F)F", "Percent Effect": -14.38}, {"smiles": "O=C(Cc1ccsc1)N1CCC(n2nc(-c3ccco3)ccc2=O)CC1", "Percent Effect": -9.761}, {"smiles": "COc1c(CNCCC(=O)Nc2cccc(C)n2)c(C)nn1C", "Percent Effect": 6.6}, {"smiles": "CC(C)N1CC[C@H](c2nnc(Cc3c[nH]c4ccccc34)o2)C1", "Percent Effect": -6.101}, {"smiles": "Cc1cnn(CC2CCCN2C(=O)Cc2ccc3c(c2)CCO3)c1", "note": "(centres undefined)", "Percent Effect": 96.14}, {"smiles": "c1ccc(-c2nc(CN3CCCC3Cn3cncn3)cs2)cc1", "note": "(centres undefined)", "Percent Effect": -3.695}, {"smiles": "CSCC(=O)N1C[C@H]2CC[C@@H]1CN(Cc1ccccc1)C2", "Percent Effect": -24.58}, {"smiles": "Cc1cccc(C(=O)NC2CCN(c3cnn(C)c3)C2=O)n1", "note": "(centres undefined)", "Percent Effect": -1.568}, {"smiles": "Cc1cc2c(cc1CN1CCCCC1CCn1ccnc1C)OCO2", "note": "(centres undefined)", "Percent Effect": 17.86}, {"smiles": "CCn1ccnc1CN1CCN(CCOc2cccc(C#N)c2)CC1", "Percent Effect": -6.749}, {"smiles": "NC(=O)C1CCN(C(=O)c2cc(Br)ccc2-n2cnnn2)CC1", "Percent Effect": 120.4}, {"smiles": "COc1ccc(S(=O)(=O)N2CCC[C@@H]3CN(C(=O)C4CC4)C[C@@H]32)cc1", "Percent Effect": 61.28}, {"smiles": "COc1ccc(Cl)cc1NC(=O)CCNc1ccc(C#N)cn1", "Percent Effect": -1.327}, {"smiles": "CN(C)c1ncc2c(O)nc(C3CCNCC3)cc2n1.Cl", "Percent Effect": 122.5}, {"smiles": "CC(C)C1CN(c2ncc(F)cn2)CCC(=O)N1Cc1ccc(F)cc1", "note": "(centres undefined)", "Percent Effect": 23.16}, {"smiles": "Cc1nnc(N2CCOC(C)(C(=O)NC3CCCC3)C2)c2ccccc12", "note": "(centres undefined)", "Percent Effect": 100.6}, {"smiles": "O=C(CCc1ccccc1)N1CCn2cc(CN3CCCC3)nc2C1", "Percent Effect": 5.739}, {"smiles": "CCNC(=O)C1(Cc2cc(-c3ccc(C)cc3)no2)CCCN(C)C1", "note": "(centres undefined)", "Percent Effect": 151.7}, {"smiles": "CCc1c(C(=O)NCC2CCS(=O)(=O)C2)cnn1-c1ccc(C)cc1", "note": "(centres undefined)", "Percent Effect": 0.07541}, {"smiles": "COc1cccc(CN2CCCC2c2c(C)nn(C)c2C)c1", "note": "(centres undefined)", "Percent Effect": 0.6284}, {"smiles": "O=C(CCc1ccc(-n2cnnn2)cc1)Nc1nncs1", "Percent Effect": 117.3}, {"smiles": "O=C(Nc1nncs1)N1CCCN(C2CCCCC2)CC1", "Percent Effect": -4.459}, {"smiles": "CCc1nc(CNC(=O)C2CCC(=O)N(Cc3ccccc3F)C2)no1", "note": "(centres undefined)", "Percent Effect": -29.1}, {"smiles": "CCOCc1nc(-c2ccc(F)cc2Cl)n(C2CCN(C)CC2)n1", "Percent Effect": 110.7}, {"smiles": "CCc1noc(CN(C)C(=O)COc2cccc(Cl)c2C)n1", "Percent Effect": 4.111}, {"smiles": "Cc1nn(C)c(C)c1C(=O)N1CCN(C(=O)CCC2CCCCC2)CC1", "Percent Effect": -21.72}, {"smiles": "CC(C)C(=O)Nc1ccc(Oc2ccc3c(c2)OCO3)nc1", "Percent Effect": 107.3}, {"smiles": "CCc1nccc(CN2CCC(CNC(=O)[C@H]3CC[C@H](C)CC3)C2)n1", "note": "(some centres undefined)", "Percent Effect": -6.322}, {"smiles": "COc1ccccc1CN1C[C@@H]2CN(Cc3cccnc3)CCO[C@@H]2C1.O=C(O)C(F)(F)F.O=C(O)C(F)(F)F.O=C(O)C(F)(F)F", "Percent Effect": -7.53}, {"smiles": "COc1cc(NC(=O)NC2CCCC2)ccc1N1CCOC1=O", "Percent Effect": 8.686}, {"smiles": "Cc1ccc2cc(CNCCCN3CCOCC3)c(=O)[nH]c2c1C", "Percent Effect": 110.9}, {"smiles": "COc1ccc2nc(NC(=O)c3c(C(=O)O)cnn3C)sc2c1", "Percent Effect": 107.5}, {"smiles": "CC(=O)N1C[C@H](NC(=O)c2csc(C(C)C)c2)[C@@H](C(C)C)C1", "Percent Effect": -7.601}, {"smiles": "CCC1=N[C@@]2(CC[C@@H]3CN(C(=O)NCc4ccccc4)C[C@@H]32)C(=O)N1C", "Percent Effect": -13.65}, {"smiles": "Cc1cnn(C2CCCN(C(=O)c3cn4ccccc4n3)C2)c1", "note": "(centres undefined)", "Percent Effect": 104.2}, {"smiles": "CC(=O)NCCc1ccc(C(=O)N2CCCC2c2cnn(C)c2)cc1", "note": "(centres undefined)", "Percent Effect": 2.733}]}]}
